From PubChem BioAssay (NCATS)
A number with no mark means an inactive call. Inconclusive results are not listed. Calls of active or inactive are those of the source. Unless noted, calls follow the shape of the dose curve; as a rule, active = well fitted curve in the direction sought with a large enough effect; inconclusive = small, poorly fitted or top-dose-only effect, or another doubt; inactive = no such curve, though single readings can be large; an effect the other way counts as inactive or inconclusive.

What was measured:
[1] = biological target: Lysosomal acid glucosylceramidase (Homo sapiens) (UniProt P04062); assay: Glucocerebrosidase-p2 (AID 348; in the data active = potency below about 10 µM; also: potency is read from the fitted curve at half-maximal effect); details: purified GBA, blue fluorogenic substrate, 40 min
Sequence of Lysosomal acid glucosylceramidase (Homo sapiens) (P04062 whole entry, looked up): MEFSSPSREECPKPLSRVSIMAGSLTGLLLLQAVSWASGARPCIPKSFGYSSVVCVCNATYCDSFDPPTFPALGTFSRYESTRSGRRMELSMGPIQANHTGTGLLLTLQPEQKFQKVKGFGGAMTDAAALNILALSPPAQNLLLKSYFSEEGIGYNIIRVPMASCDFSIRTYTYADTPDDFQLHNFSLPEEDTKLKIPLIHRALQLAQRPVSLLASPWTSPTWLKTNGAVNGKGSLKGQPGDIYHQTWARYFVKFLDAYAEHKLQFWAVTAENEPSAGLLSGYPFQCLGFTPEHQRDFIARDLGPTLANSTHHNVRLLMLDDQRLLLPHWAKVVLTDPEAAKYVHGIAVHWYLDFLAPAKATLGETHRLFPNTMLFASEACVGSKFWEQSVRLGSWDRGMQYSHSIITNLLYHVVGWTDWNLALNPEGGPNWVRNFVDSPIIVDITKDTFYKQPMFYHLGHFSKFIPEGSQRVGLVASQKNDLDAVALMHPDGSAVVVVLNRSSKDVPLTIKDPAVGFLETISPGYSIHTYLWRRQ
Method in brief: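 Compounds titrated from 0.6 nM upwards against 0.2 nM enzyme in pH 5.9 citric acid/KH2PO4, taurocholate, tween-20; blue fluorogenic substrate 80 uM, 40 min room temperature, stopped and read Ex 365/Em 440 for AC50.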

[2] = AP1 Signaling Pathway (AID 357; active = well fitted curve in either direction with a large enough effect, not every such curve was filed as active; also: % is scaled to controls: 0 for no effect and ±100 for the full control effect); details: ME-180 AP-1-bla reporter, EGF-induced, beta-lactamase ratio, 5 h; at 7.69 µM (top of the series) unless noted
Method in brief: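 AP-1-bla ME-180 cells with beta-lactamase reporter under AP-1 response element, stimulated with EC50 EGF; compounds titrated, 5 hours at 37 degrees Celsius. CCF4 read at 460/530 nm ratio; positive and negative modulators judged by AC50.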

[3] = biological target: Cytochrome P450 1A2 (Homo sapiens) (UniProt P05177); assay: p450-cyp1a2 (AID 410; calls by dose curve; also: potency is read from the fitted curve at half-maximal effect); details: recombinant CYP1A2, luciferin-ME demethylation, luminescence; series mostly up to 57 µM
Sequence of Cytochrome P450 1A2 (Homo sapiens) (P05177 whole entry, looked up): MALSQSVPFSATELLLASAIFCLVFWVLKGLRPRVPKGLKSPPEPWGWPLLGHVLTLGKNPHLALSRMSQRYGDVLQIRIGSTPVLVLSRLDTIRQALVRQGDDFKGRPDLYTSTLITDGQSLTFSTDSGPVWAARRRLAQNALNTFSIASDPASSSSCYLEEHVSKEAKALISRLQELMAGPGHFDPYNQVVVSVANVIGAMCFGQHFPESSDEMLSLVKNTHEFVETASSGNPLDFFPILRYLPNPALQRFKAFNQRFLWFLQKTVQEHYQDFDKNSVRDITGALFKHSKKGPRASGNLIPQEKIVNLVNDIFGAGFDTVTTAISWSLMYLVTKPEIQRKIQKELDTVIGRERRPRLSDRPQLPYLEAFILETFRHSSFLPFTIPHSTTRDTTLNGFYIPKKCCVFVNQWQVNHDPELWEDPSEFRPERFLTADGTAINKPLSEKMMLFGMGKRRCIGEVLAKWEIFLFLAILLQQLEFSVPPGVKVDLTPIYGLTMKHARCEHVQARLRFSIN
Method in brief: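 Luminescent readout of luciferin formed from Luciferin-ME by human CYP1A2; data normalized against complete inhibition by 57 uM furafylline. Enzyme 20nM, substrate 100uM at Km, 100mM KPO4 buffer, 60 min reaction at room temperature.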

[4] = NFAT Signaling Pathway (AID 444; active = well fitted curve in either direction with a large enough effect, not every such curve was filed as active;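 also: carbachol stimulus at about its EC50 of 1 µM final; % is scaled to controls: 0 for no effect and ±100 for the full control effect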); details: Jurkat NFAT-bla M1, carbachol, beta-lactamase ratio, 5 h; at 7.69 µM (top of the series) unless noted
Method in brief: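 Jurkat cells carrying an NFAT-driven β-lactamase reporter and co-transfected muscarinic M1 receptor were treated with compound plus carbachol (1 uM final, an EC50 level) for 5 h at 37 °C. CCF4 loading followed for 1 h at RT; 460/530 nm ratio gave %activity.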

[5] = Stat Signaling Pathway (AID 446; active = well fitted curve in either direction with a large enough effect, not every such curve was filed as active;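 also: ME-180 cervical cancer cells given 40 pM IL-6 alongside compound; SIE-controlled beta-lactamase reporter measured as 460/530 nm FRET emission ratio; % is scaled to controls: 0 for no effect and ±100 for the full control effect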); details: ME-180 SIE beta-lactamase reporter, IL-6 stimulated, 5 h; at 7.69 µM (top of the series) unless noted
Method in brief: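 Screening format detects activators and inhibitors alike: ME-180 SIE-bla cells stimulated at 40 pM IL-6 for 5 hrs with compound, then dual-emission beta-lactamase read at 405 nm excitation.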

[6] = biological target: Glucocorticoid receptor (Homo sapiens) (UniProt P04150); assay: GR-GFP Redistribution (AID 450;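 active = compounds whose dose series gives a full or clear partial fitted curve of increased nuclear translocation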; also: potency is read from the fitted curve at half-maximal effect); details: U2OS GR-GFP nuclear translocation, laser cytometry, 2 h
Sequence of Glucocorticoid receptor (Homo sapiens) (P04150 whole entry, looked up, the tested form may be a part): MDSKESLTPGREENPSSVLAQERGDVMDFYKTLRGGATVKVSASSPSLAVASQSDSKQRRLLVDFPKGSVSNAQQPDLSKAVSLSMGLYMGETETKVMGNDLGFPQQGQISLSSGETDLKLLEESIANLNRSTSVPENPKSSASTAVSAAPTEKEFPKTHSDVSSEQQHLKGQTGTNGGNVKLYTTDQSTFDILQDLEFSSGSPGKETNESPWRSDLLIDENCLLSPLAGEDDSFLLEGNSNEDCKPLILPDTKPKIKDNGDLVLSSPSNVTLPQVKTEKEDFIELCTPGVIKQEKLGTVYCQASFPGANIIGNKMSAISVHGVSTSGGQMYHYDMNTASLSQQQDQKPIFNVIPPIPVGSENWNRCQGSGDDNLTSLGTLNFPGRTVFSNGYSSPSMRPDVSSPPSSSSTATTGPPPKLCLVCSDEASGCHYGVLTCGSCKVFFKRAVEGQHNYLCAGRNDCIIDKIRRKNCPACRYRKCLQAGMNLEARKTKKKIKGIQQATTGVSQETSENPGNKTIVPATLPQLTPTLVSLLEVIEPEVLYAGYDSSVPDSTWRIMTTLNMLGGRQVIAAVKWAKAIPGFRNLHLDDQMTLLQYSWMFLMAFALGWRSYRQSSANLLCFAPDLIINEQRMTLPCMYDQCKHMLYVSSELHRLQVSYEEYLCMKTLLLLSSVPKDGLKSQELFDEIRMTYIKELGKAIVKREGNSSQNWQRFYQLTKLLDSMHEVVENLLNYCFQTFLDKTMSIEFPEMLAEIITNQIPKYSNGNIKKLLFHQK

[7] = biological target: Glucocorticoid receptor (Homo sapiens) (UniProt P04150); assay: GR-EFC Redistribution (AID 451; calls by dose curve; also: potency is read from the fitted curve at half-maximal effect); details: CHO-K1 GR-EFC translocation, beta-gal luminescence, 2 h
Method in brief: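 CHO-K1 cells stably expressing nuclear-localized β-gal enzyme acceptor and GR fused C-terminally to the enzyme donor fragment; ligand-driven nuclear translocation restores β-gal by complementation. Compounds titrated up to 46 uM final, 2 h at 37 °C; luminescence read.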

[8] = biological target: Mitogen-activated protein kinase 10 (Mus musculus) (UniProt Q61831); assay: JNK3 AlphaScreen Assay (AID 530; active = well fitted curve in either direction with a large enough effect, not every such curve was filed as active;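 also: kinase came from lysate of stimulated human HepG2 cells; signal reports phosphorylation of biotinylated GST-cJun 1-79 at Ser73 with 10 µM ATP; % is scaled to controls: 0 for no effect and ±100 for the full control effect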); details: JNK3 lysate, c-Jun phosphorylation; series mostly up to 57.1 µM
Method in brief: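 Inhibitors reduce antibody binding to phosphorylated biotin-cJun, lowering AlphaScreen luminescence. Lysates from HepG2 cells pre-activated by IL-1beta plus TNF-alpha supplied JNK3; compounds were titrated.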

[9] = biological target: 3',5'-cyclic-AMP phosphodiesterase 4B (Homo sapiens) (UniProt Q07343); assay: qHTS Assay for Inhibitors of PDE-IV (AID 607; active = well fitted activation curve with a large enough effect in the main read-out, with a control signal flat, not every such curve was filed as active; also: % of control where 0% means no effect); details: HEK293 ACTOne CNG channel cells, membrane potential fluorescence; series mostly up to 22.9 µM
Sequence of 3',5'-cyclic-AMP phosphodiesterase 4B (Homo sapiens) (Q07343 whole entry, looked up): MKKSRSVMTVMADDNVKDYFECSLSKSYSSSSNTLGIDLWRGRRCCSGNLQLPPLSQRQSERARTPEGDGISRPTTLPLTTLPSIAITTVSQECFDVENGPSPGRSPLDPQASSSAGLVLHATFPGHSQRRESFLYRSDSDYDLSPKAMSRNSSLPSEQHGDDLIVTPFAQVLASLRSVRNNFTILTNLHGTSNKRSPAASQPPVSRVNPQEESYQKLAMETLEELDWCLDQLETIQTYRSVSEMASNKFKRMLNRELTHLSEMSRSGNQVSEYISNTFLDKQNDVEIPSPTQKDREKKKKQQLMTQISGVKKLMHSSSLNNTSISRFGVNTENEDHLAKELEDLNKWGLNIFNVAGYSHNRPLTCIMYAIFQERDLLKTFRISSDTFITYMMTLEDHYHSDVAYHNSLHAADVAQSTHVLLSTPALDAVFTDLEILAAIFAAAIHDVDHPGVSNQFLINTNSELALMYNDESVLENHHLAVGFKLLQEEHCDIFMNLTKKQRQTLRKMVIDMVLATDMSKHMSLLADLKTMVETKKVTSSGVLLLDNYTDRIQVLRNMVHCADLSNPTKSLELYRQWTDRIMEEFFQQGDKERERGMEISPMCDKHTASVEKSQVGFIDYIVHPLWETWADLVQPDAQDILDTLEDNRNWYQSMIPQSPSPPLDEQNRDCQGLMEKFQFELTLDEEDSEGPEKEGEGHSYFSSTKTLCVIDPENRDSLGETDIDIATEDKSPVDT
Method in brief: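 The readout is membrane depolarisation from a cAMP-sensing CNG channel, detected with a potential dye at ex 535/em 590. Cells were HEK293-derived (endogenous PDE-IV) at 1000 cells/well, titrated up to 22.9 uM final.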

[10] = biological target: Cytochrome P450 3A4 (Homo sapiens) (UniProt P08684); assay: qHTS Assay for Inhibitors and Substrates of Cytochrome P450 3A4 (AID 884); details: recombinant CYP3A4, Luciferin-PPXE luminescence; series mostly up to 57.1 µM; also: potency is read from the fitted curve at half-maximal effect; nearly all actives have a fitted effect of over 50% in size
Sequence of Cytochrome P450 3A4 (Homo sapiens) (P08684 whole entry, looked up): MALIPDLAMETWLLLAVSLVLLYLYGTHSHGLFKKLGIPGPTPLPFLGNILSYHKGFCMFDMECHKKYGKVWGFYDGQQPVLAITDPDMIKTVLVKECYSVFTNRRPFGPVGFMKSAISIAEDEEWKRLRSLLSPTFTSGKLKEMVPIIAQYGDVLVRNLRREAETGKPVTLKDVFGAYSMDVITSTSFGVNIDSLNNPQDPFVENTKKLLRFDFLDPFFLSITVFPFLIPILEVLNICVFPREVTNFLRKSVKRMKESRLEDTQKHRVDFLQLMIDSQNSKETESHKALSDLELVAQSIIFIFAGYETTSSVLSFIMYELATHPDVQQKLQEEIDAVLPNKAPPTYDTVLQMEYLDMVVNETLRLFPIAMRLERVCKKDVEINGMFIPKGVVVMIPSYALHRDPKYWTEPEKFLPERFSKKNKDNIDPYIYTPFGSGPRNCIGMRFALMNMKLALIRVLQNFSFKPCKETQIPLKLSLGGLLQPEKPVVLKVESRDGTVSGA
Method in brief: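 20 nM human CYP3A4 with 25 uM Luciferin-PPXE (at KM) in 200 mM KPO4, preincubated 10 min with compound; NADPH regeneration started a 60 min RT reaction. Luciferin detected by luminescence, normalized to 57 uM ketoconazole as full inhibition.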

[11] = biological target: Cytochrome P450 3A4 (Homo sapiens) (UniProt P08684); assay: qHTS Assay for Activators of Cytochrome P450 3A4 (AID 885); details: recombinant CYP3A4, Luciferin-PPXE luminescence, 60 min; series mostly up to 57.1 µM; also: nearly all actives have a fitted effect of over 65% in size
Method in brief: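 Steps: enzyme/substrate mix dispensed; compound added, 10 min RT; NADPH regeneration solution added, 60 min RT; luciferin detection buffer stops reaction; 20 min later luminescence measured.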

[12] = biological target: Dual specificity protein kinase CLK4 (Homo sapiens) (UniProt Q9HAZ1); assay: qHTS Assay for Inhibitors of CDC-like Kinase 4 (ADP-Glo Assay) (AID 1771); details: recombinant CLK4, ADP-Glo luminescence; series mostly up to 80 µM; also: nearly all actives have a fitted effect of over 70% in size; also: potency is read from the fitted curve at half-maximal effect
Sequence of Dual specificity protein kinase CLK4 (Homo sapiens) (Q9HAZ1 whole entry, looked up): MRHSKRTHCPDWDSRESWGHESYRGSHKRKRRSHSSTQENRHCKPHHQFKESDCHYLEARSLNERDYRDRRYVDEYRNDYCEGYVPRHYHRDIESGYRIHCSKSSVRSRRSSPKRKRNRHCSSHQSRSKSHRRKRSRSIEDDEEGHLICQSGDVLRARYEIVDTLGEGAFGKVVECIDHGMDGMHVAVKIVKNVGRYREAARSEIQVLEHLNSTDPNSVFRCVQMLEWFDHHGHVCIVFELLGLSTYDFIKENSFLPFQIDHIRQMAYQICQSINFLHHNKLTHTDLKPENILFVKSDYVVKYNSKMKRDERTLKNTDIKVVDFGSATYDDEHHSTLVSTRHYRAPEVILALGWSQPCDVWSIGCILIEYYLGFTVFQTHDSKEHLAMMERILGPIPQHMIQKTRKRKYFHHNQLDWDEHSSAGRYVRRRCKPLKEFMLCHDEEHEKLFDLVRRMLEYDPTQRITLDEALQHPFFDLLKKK
Method in brief: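 Luminescence from ADP-Glo reports ADP produced by 25 nM Clk4 acting on 100 uM RS repeat peptide with 1 uM ATP over 1 hr at room temperature; residual ATP is depleted before ADP is converted to ATP for detection.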

[13] = biological target: Dual specificity protein kinase CLK4 (Homo sapiens) (UniProt Q9HAZ1); assay: qHTS Assay for Inhibitors of CDC-like Kinase 4 (ADP-FP Assay) (AID 1795); details: Transcreener ADP fluorescence polarization; series mostly up to 50 µM; also: nearly all actives have a fitted effect of over 60% in size; also: potency is read from the fitted curve at half-maximal effect
Method in brief: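 Kinase activity was measured as ADP production using Transcreener orange tracer (4 nM) and ADP antibody (1 ug/mL) fluorescence polarization, with ADP calculated from a calibration curve. The 1 h reaction contained 6.25 nM Clk4, 1 uM ATP and 100 uM RS peptide at pH 7.5 with Mg2+.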

[14] = biological target: Ubiquitin carboxyl-terminal hydrolase 1 (Homo sapiens) (UniProt O94782); assay: Inhibitors of USP1/UAF1: Pilot qHTS (AID 504865); details: purified USP1/UAF1, Ub-rhodamine cleavage fluorescence; series mostly up to 54.9 µM; also: nearly all actives have a fitted effect of over 35% in size; also: potency is read from the fitted curve at half-maximal effect
Sequence of Ubiquitin carboxyl-terminal hydrolase 1 (Homo sapiens) (O94782 whole entry, looked up): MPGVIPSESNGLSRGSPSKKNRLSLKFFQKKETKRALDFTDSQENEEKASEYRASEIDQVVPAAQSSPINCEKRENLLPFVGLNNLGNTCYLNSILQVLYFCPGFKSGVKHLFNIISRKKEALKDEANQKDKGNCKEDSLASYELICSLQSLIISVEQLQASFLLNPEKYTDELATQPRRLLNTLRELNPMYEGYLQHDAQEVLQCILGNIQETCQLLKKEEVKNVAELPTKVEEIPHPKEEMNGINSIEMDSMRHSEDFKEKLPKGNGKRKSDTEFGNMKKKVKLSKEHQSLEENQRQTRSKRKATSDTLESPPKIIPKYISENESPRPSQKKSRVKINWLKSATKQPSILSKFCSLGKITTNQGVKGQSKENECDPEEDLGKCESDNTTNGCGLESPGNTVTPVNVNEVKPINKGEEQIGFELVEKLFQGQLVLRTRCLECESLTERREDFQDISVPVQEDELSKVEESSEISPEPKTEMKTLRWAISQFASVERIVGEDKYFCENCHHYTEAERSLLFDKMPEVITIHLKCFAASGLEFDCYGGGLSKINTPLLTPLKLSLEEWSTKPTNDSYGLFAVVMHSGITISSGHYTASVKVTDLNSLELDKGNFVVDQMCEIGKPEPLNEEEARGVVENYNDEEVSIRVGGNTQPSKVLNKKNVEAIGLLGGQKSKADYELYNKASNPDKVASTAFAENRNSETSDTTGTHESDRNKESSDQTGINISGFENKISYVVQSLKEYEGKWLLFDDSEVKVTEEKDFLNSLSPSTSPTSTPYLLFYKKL
Method in brief: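 Deubiquitinase activity followed as kinetic rhodamine fluorescence release from 150 nM Ub-Rho. 1 nM USP1/UAF1 with compound, after 15 min room-temperature preincubation, in HEPES pH 7.8 buffer containing TCEP, EDTA, BSA and Tween-20.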

[15] = Primary qHTS for small molecule stabilizers of the endoplasmic reticulum resident proteome: Secreted ER Calcium Modulated Protein (SERCaMP) assay (AID 1508630); details: SH-SY5Y GLuc-SERCaMP (Gaussia luciferase released on ER calcium loss) secretion, thapsigargin, luminescence; series mostly up to 38.4 µM; also: % is scaled to controls: 0 for no effect and ±100 for the full control effect
Method in brief: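 GLuc-SERCaMP-expressing SH-SY5Y cells, pretreated 16 h with compound, are challenged with thapsigargin to empty ER calcium stores; after 4 h, coelenterazine is added directly to the medium and luminescence is imaged.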

[16] = biological target: Dual specificity protein kinase CLK4 (Homo sapiens) (UniProt Q9HAZ1); assay: qHTS Assay for Inhibitors of CDC-like Kinase 4 (Kinase-Glo Assay) (AID 1770); details: recombinant Clk4, Kinase-Glo ATP depletion luminescence; series mostly up to 66.7 µM; also: % is scaled to controls: 0 for no effect and ±100 for the full control effect; nearly all actives have a fitted effect of over 65% in size
Method in brief: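 Luminescent ATP-depletion read-out (Kinase-Glo) after 4.5 h room-temperature reaction of Clk4 (25 nM final) with RS peptide (100 uM) and ATP (1 uM), pH 7.5 Tris buffer with MgCl2 and DTT.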

[17] = biological target: Cytochrome P450 2C9 (Homo sapiens) (UniProt P11712); assay: qHTS Assay for Inhibitors and Substrates of Cytochrome P450 2C9 (AID 883); details: recombinant CYP2C9, luciferin-H luminescence, 60 min; series mostly up to 57.1 µM; also: % is scaled to controls: 0 for no effect and ±100 for the full control effect; nearly all actives have a fitted effect of over 60% in size
Sequence of Cytochrome P450 2C9 (Homo sapiens) (P11712 whole entry, looked up): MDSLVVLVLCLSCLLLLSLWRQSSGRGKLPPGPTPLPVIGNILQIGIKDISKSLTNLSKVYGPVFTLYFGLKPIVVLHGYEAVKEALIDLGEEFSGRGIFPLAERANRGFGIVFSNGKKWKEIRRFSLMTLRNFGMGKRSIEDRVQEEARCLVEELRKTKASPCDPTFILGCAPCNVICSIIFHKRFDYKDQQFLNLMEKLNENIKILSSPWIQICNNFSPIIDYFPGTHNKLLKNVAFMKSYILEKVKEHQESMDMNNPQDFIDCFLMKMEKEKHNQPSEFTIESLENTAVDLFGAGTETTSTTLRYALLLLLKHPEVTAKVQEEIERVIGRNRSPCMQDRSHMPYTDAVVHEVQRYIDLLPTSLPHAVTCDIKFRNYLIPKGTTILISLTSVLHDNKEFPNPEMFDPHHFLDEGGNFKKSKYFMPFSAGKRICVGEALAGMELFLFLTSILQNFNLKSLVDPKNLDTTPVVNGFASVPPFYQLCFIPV
Method in brief: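 CYP2C9 deoxyluciferin hydroxylation, 37C, 60 min with NADPH regeneration; 10nM enzyme, 100uM Luciferin-H (KM). Glo detection reagent stopped reaction; luminescence normalized to sulphaphenazole (57uM) full inhibition.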

[18] = qHTS Assay for Identification of Small Molecule Agonists for Hypoxia Response Element Signaling Pathway (AID 914; active = well fitted activation curve with a large enough effect in the signal ratio, with a control signal flat, not every such curve was filed as active; the % refers to the signal ratio; also: % of control where 0% means no effect); details: ME-180 (cervical carcinoma) HRE-bla reporter, beta-lactamase ratio, CoCl2, 17 h; activation: stronger effect = higher value
Method in brief: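 qHTS titration; ME-180 HRE-bla cells; EC50 CoCl2 co-treatment, 17 h at 37 degrees Celsius; CCF4 dye, ex 405nm, em 460nm and 530nm; %Activity from ratio; AC50.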

[19] = biological target: Cytochrome P450 2C19 (Homo sapiens) (UniProt P33261); assay: qHTS Assay for Inhibitors and Substrates of Cytochrome P450 2C19 (AID 899); details: recombinant CYP2C19, luciferin-H EGE luminescence; series mostly up to 57.1 µM; also: potency is read from the fitted curve at half-maximal effect; nearly all actives have a fitted effect of over 60% in size
Method in brief: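 In 50mM KPO4, the reaction held 5nM enzyme and KM-level (10uM) Luciferin-H EGE; it ran 60 min at 37C after NADPH regeneration and a 10 min compound preincubation. Luminescence values were scaled to 57uM ketoconazole as complete inhibition.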

Compound	Potency [1] [µM]	activity change, negative = inhibition [2] [%]	Potency [3]	activity change, negative = inhibition [4] [%]	activity, negative = inhibition [5] [%]	Potency [6] [µM]	Potency [7] [µM]	Potency [8]	Potency [9]	Potency [10]	Potency [11]	Potency [12]	Potency [13]	Potency [14]	outcome [15]	Potency [16]	Potency [17]	activation [18] [%]	Potency [19]
COc1cccc(-c2nccc(NCc3cnc(C)cn3)n2)c1	> 11.4	2.41	0.501 µM (active)	-1.09	13.7	> 46	> 46	inactive	inactive	6.31 µM (active)	inactive	28.2 µM (active)	inactive	inactive	inactive				
CN(C)C(=O)c1ccc(-c2nc(-n3ccnc3)c3ccccc3n2)cc1			20 µM (active)	2.92	6.8	> 46	> 46	inactive	inactive					inactive	inactive	inactive			
FC(F)(F)c1ccccc1-c1cncnc1-n1ccnc1	> 11.4	-6.84		-7.53	3.29		> 46	inactive	inactive			inactive	inactive	inactive	inactive				
COc1ncc2nc(-c3cn(C)c4ccccc34)c(=O)n(-c3ccccc3)c2n1	> 11.4	-0.341	5.01 µM (active)	-18.5	6.13	> 9.22	> 46	inactive			inactive	inactive	inactive	inactive	inactive		inactive		
COc1ccccc1-c1nc(N2CCOCC2)c2ccccc2n1	> 11.4	-9.32	0.501 µM (active)	10.4	14.3	> 46	> 46				inactive	20 µM (active)	inactive	inactive	inactive				
COc1ccccc1CNc1ccnc(-c2c(C)noc2C)n1	> 11.4	18	0.398 µM (active)	-13.8	-17.2	> 46	> 46	inactive		5.01 µM (active)	inactive	inactive	inactive		inactive				
Cc1cnc(CNc2ncncc2-c2ccc(N(C)C)cc2)cn1	> 11.4	3.22	3.16 µM (active)	-0.821	13.6	> 46	> 46	inactive	inactive	2 µM (active)		15.8 µM (active)	inactive	inactive	inactive				
COCCn1c(=O)c(C)nc2cnc(N3CCOCC3)nc21	> 11.4	-1.95		-1.73	-12.9	> 9.22		inactive	inactive			inactive	inactive	inactive	inactive				
COCCn1c(=O)c(-c2cn(C)c3ccccc23)nc2cnc(OCc3ccccc3)nc21	> 11.4	-1.93	5.01 µM (active)	-4.76	23.6	> 9.22	> 46	inactive			inactive	inactive	inactive	inactive	inactive				
Cc1ccccc1-c1ccc2ncnc(NCc3cccs3)c2c1	> 11.4	-9.99	2.51 µM (active)	-15.8	-13.1	> 46	> 46	inactive		3.98 µM (active)	inactive	3.55 µM (active)	3.55 µM (active)	14.1 µM (active)	inactive			2.83	
Cc1nc2cnc(N(C)C)nc2n(CCc2ccccc2)c1=O	> 11.4	-5.39	1.26 µM (active)	-14.5		> 9.22	> 46	inactive			inactive	35.5 µM (active)	inactive	inactive	inactive			-12	0.631 µM (active)
N#CCCn1c(=O)c(-c2ccccc2)nc2cnc(N3CCOCC3)nc21	> 11.4	20.5	10 µM (active)			> 9.22	> 46	inactive						inactive	inactive	inactive			
Clc1ccccc1-c1cc(NCCN2CCOCC2)ncn1	> 11.4	1.17	31.6 µM (active)	-9.62	2.93	> 46	> 46	inactive	inactive			inactive	inactive	inactive	inactive				
